Pol eta inh = inhibitors of human DNA polymerase eta. recombinant Pol eta, fluorescent DNA replication assay. Potency, µM (doses to about 114 µM), for the others: at the highest dose activity change, negative = inhibition, most hits filed as inhibitors. 390,000 tested, 1.2% active; also: potency is read from the fitted curve at half-maximal effect; % is scaled to controls: 0 for no effect and ±100 for the full control effect
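Pol eta at 10 nM preincubated with compounds 15 min at room temperature; reaction started with fluorescent substrate (50 nM final) and read kinetically at 0 and 10 min.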
POLI inh = inhibitors of human DNA polymerase iota; Q9UNA4; Pol iota fluorescent replication assay, 10 min; Potency, µM (series often up to 115 µM), without a hit: top-dose activity, negative = inhibition, hits mostly inhibitors; 390,000 tested, 1% active; AID 588590; also: potency is read from the fitted curve at half-maximal effect
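Fluorescent replication assay read twice, at 0 min and 10 min after adding 50 nM (final) substrate. Enzyme (10 nM) and compounds were first incubated 15 min at room temperature; enzyme-free buffer wells were negative controls.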
WRN inhibitor = inhibitors of human WRN helicase; Q14191; WRN helicase unwinding, fluorescent forked duplex, kinetic; Potency, µM (series often up to 114 µM), for the others: top-dose activity change, negative = inhibition, hits mostly inhibitors; 360,000 tested, 0.46% active; AID 651768; also: potency is read from the fitted curve at half-maximal effect; % is scaled to controls: 0 for no effect and ±100 for the full control effect; nearly all actives have a fitted effect of over 55% in size
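WRN at 20 nM final preincubated with compound 15 min at room temperature; reaction started with 100 nM fluorophore/quencher forked duplex oligonucleotide and 2 mM ATP final. Unwinding followed kinetically by red fluorescence (ex 525, em 598 nm).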
PI5P4K alpha inh = PI5P4K alpha (human) kinase inhibition; P48426; PI5P4Kalpha enzyme, ADP-Glo luminescence, 60 min; stronger effect = lower value; max response, %; 330,000 tested, 1.2% active; AID 652105; active = max response of -50% or lower; inconclusive = between -30% and -50%; inactive = -30% or higher; also: value at the top dose of about 77 µM; % is scaled to controls: 0 for no effect and ±100 for the full control effect
Target sequence (P48426 whole entry, looked up): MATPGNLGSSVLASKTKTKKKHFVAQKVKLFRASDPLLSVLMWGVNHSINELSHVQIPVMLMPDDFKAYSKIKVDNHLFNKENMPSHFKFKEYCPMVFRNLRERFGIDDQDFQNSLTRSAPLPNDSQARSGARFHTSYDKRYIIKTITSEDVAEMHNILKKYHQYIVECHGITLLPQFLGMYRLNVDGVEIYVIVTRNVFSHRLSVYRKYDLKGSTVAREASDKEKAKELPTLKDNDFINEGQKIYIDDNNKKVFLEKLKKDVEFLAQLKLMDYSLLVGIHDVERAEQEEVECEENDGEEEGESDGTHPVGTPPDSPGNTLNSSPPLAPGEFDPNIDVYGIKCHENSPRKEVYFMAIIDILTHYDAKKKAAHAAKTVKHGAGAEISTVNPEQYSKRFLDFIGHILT
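PI5P4Kalpha ADP-Glo assay; 5 microM ATP final; 60 min RT reaction; HEPES pH 7.4/EGTA/CHAPS, 5% DMSO; controls lacking substrate or enzyme; luminescent end-point.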
POLB inh = inhibitors of human DNA polymerase beta | 340,000 tested, 1.3% active | Potency, µM (top dose mostly 114 µM), without a hit: at the highest dose activity change, negative = inhibition, actives largely listed as inhibitors | P06746 | AID 485314 | Pol beta primer extension/strand displacement, fluorescence kinetic; also: potency is read from the fitted curve at half-maximal effect; % is scaled to controls: 0 for no effect and ±100 for the full control effect
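Pol beta (10 nM) and compounds were preincubated 15 min at room temperature, then 50 nM substrate (final) started primer extension/strand displacement. Reads were taken at 0 and 10 min; concentration-response data were fitted to a four-parameter Hill equation.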
Pol kappa inh = DNA polymerase kappa (human) inhibition; Potency, µM (doses to about 107 µM), without a hit: at the top dose activity, negative = inhibition, hits mostly inhibitors; purified Pol kappa, fluorescent DNA synthesis assay, 10 min; 400,000 tested, 0.53% active; AID 588579; Q9UBT6; also: potency is read from the fitted curve at half-maximal effect; % is scaled to controls: 0 for no effect and ±100 for the full control effect
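Kinetic fluorescence readout at 0 and 10 min followed reaction start with substrate at 50 nM final. Beforehand, enzyme (10 nM Pol kappa) stood 15 min with compound at room temperature; buffer-only wells were negative controls.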
* marks the source's active call; other numbers are inactive results; [ ] = another dose, or the depositor's remark. In the library only some 2.8% were active in any assay of this set; here they are far more common. Unless noted, calls follow the shape of the dose curve; as a rule, active = well fitted curve in the direction sought with a large enough effect; inconclusive = small, poorly fitted or top-dose-only effect, or another doubt; inactive = no such curve, though single readings can be large; an effect the other way counts as inactive or inconclusive.

Results for CC[N+]1(CC(=O)c2cccs2)CCCCC1 ?
POLI inh: 27%; Pol kappa inh: 0%

Results for O=C(O)COc1ccc(C=C2SC(=S)N(c3ccccc3)C2=O)cc1 ?
Pol eta inh: inconclusive; POLI inh: inconclusive; WRN inhibitor: -6%; PI5P4K alpha inh: -19; Pol kappa inh: -4%

How did Cc1ccc(N2CCN(C(=O)CCc3c(C)nc4ncnn4c3C)CC2)c(C)c1 do in these assays?
Pol eta inh: 3%; POLI inh: 12%; POLB inh: 44%; Pol kappa inh: -1%

What do the screens show for `O=C1c2ccccc2S(=O)(=O)c2cc(-c3nn[nH]n3)ccc21`?
Pol eta inh: -20%; WRN inhibitor: -7%; PI5P4K alpha inh: -73*

How did CCC(C)[C@H](NC(=O)C1CCC(CNC(=O)[C@@H]2CCCN2C(=O)OC(C)(C)C)CC1)C(=O)O (some centres undefined) do in these assays?
Pol eta inh: 7%; POLI inh: -1%; WRN inhibitor: 0%; PI5P4K alpha inh: 0; POLB inh: 0.22µM*; Pol kappa inh: 2%

How did O=c1[nH][nH]c2c(N=Cc3ccccc3O)ccc(F)c12 do in these assays?
Pol eta inh: 3.2µM*; POLI inh: 0.89µM*; WRN inhibitor: 14µM*; PI5P4K alpha inh: -103*; POLB inh: 7.1µM*; Pol kappa inh: 4µM*

How did N=C1/C(=C\c2ccc(SCc3ccccc3)o2)C(=O)N=C2SC(CC(=O)N3CCOCC3)=NN12 do in these assays?
Pol eta inh: 56µM*; POLI inh: 10µM*; WRN inhibitor: -13%; PI5P4K alpha inh: -28; POLB inh: inconclusive; Pol kappa inh: inconclusive

Results for Cc1nnc(N/N=C/c2cc([N+](=O)[O-])c(N3CCC(C)CC3)cc2N2CCC(C)CC2)n1N ?
Pol eta inh: -16%; POLI inh: 4µM*; WRN inhibitor: -17%[57.1 µM]; POLB inh: -23%; Pol kappa inh: -13%

How did CSc1ccc(/C=C/C(=O)c2c(O)cc(C)oc2=O)cc1 do in these assays?
Pol eta inh: -4%; POLI inh: inconclusive; WRN inhibitor: -24%; PI5P4K alpha inh: -54*; POLB inh: -7%; Pol kappa inh: -15%

Results for CC(C)c1ccc(NC(=O)CSC2=Nc3ccccc3C3=NC(CCC(=O)NCc4cccs4)C(=O)N23)cc1 (centres undefined) ?
Pol eta inh: -14%; POLI inh: -14%; POLB inh: 11%; Pol kappa inh: -6%[60.1 µM]

Results for COc1ccc(S(=O)(=O)c2c(Nc3c(C)cccc3C)sc(C(=O)c3ccc4c(c3)OCO4)c2N)cc1 ?
Pol eta inh: -12%; POLI inh: -2%; POLB inh: 27%; Pol kappa inh: -10%[60.1 µM]

What do the screens show for `O=C(N/N=C/c1ccc([N+](=O)[O-])o1)c1ccc(NS(=O)(=O)c2cccs2)cc1`?
Pol eta inh: 32µM*; POLI inh: 50µM*; WRN inhibitor: -10%[11.6 µM]; PI5P4K alpha inh: -62*; POLB inh: inconclusive; Pol kappa inh: -34%

Results for COc1cccc(-n2cc(C(=O)Nc3ccccc3C(N)=O)c3ccccc3c2=O)c1 ?
Pol eta inh: -10%; POLI inh: 30%; POLB inh: 1%; Pol kappa inh: -8%

How did O=C(CSc1nnc(SCc2cccc3ccccc23)s1)c1ccc2c(c1)OCO2 do in these assays?
Pol eta inh: 1%; POLI inh: 7%; WRN inhibitor: -8%; PI5P4K alpha inh: inconclusive; POLB inh: 21%; Pol kappa inh: -22%

How did Cc1ccc(/C=C/C(=O)O)cc1S(=O)(=O)N1CCc2ccccc21 do in these assays?
Pol eta inh: -8%; POLI inh: 18%; WRN inhibitor: -5%[57.1 µM]; PI5P4K alpha inh: -76*; POLB inh: 49%; Pol kappa inh: -10%

Results for Cn1c(=O)c(C(=O)COC(=O)c2cc(-c3ccco3)nc3ccccc23)c(N)n(CC2CC2)c1=O ?
POLB inh: 10µM*

How did COC(=O)c1sc(-c2ccc(C(C)(C)C)cc2)cc1NC(=O)CSCC(=O)O do in these assays?
Pol eta inh: 89µM*; POLI inh: 79µM*; WRN inhibitor: -4%[11.6 µM]; PI5P4K alpha inh: 8; POLB inh: -7%; Pol kappa inh: 9%

What do the screens show for `CCOC(=O)CCc1c(C)nc2cc(-c3cc(OC)cc(OC)c3)[nH]n2c1=O`?
Pol eta inh: -15%; POLI inh: 4%; POLB inh: 28µM*; Pol kappa inh: -9%

Source: PubChem BioAssay (National Center for Advancing Translational Sciences (NCATS))
